This passage reports log2 fold change results from the supplement of paper PMC10849652.

Targets with a hit are over-represented here; the source holds about 7,900 in all. About 0.6% of all pairs of compound and target were hits. Values without a mark were called inactive.

Sequence of UniProt Q641Q2 (Q641Q2 whole entry, looked up): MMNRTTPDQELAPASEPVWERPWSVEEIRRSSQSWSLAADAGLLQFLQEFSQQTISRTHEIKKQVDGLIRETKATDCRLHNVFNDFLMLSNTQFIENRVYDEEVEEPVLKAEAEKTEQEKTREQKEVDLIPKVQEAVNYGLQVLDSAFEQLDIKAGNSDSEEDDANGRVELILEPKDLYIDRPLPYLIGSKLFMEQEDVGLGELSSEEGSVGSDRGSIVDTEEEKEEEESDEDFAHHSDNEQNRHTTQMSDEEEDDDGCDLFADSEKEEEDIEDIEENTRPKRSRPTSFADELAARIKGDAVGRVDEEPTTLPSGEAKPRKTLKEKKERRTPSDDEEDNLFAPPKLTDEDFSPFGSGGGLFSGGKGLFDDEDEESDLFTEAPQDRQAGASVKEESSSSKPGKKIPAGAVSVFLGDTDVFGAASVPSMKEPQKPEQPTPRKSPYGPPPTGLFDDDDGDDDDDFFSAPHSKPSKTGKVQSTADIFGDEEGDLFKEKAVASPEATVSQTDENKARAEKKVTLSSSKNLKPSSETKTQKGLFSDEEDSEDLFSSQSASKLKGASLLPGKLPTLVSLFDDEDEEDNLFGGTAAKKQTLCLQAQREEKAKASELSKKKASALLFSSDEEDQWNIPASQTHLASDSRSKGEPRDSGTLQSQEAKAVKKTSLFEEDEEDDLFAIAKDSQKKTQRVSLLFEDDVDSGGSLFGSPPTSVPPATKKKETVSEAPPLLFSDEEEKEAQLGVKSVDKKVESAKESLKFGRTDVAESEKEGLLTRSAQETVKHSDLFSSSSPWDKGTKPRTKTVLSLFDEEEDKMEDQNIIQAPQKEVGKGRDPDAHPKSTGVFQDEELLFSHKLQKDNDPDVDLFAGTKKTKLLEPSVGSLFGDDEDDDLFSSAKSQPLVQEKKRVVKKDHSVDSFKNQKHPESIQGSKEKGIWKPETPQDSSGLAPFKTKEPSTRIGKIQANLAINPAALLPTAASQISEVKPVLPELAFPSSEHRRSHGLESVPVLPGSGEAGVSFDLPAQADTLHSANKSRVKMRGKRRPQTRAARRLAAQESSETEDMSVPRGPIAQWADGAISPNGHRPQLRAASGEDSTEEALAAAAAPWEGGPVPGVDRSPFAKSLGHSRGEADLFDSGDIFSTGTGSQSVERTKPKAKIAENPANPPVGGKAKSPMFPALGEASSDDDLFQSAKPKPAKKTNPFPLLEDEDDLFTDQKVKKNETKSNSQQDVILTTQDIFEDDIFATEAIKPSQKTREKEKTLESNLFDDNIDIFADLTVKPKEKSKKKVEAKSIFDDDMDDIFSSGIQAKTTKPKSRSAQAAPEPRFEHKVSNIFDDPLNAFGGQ
Sequence of UniProt Q99816 (Q99816 whole entry, looked up): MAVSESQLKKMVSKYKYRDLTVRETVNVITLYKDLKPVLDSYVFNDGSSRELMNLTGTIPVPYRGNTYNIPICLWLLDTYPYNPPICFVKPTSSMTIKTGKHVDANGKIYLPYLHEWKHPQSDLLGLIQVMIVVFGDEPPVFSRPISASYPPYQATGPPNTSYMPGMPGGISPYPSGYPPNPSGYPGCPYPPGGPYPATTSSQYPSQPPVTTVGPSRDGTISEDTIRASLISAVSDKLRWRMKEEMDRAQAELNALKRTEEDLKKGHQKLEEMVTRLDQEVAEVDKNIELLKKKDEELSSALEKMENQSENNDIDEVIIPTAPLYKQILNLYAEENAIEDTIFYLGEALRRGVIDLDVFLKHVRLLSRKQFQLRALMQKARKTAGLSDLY
Sequence of UniProt Q9Y4E6 (Q9Y4E6 whole entry, looked up): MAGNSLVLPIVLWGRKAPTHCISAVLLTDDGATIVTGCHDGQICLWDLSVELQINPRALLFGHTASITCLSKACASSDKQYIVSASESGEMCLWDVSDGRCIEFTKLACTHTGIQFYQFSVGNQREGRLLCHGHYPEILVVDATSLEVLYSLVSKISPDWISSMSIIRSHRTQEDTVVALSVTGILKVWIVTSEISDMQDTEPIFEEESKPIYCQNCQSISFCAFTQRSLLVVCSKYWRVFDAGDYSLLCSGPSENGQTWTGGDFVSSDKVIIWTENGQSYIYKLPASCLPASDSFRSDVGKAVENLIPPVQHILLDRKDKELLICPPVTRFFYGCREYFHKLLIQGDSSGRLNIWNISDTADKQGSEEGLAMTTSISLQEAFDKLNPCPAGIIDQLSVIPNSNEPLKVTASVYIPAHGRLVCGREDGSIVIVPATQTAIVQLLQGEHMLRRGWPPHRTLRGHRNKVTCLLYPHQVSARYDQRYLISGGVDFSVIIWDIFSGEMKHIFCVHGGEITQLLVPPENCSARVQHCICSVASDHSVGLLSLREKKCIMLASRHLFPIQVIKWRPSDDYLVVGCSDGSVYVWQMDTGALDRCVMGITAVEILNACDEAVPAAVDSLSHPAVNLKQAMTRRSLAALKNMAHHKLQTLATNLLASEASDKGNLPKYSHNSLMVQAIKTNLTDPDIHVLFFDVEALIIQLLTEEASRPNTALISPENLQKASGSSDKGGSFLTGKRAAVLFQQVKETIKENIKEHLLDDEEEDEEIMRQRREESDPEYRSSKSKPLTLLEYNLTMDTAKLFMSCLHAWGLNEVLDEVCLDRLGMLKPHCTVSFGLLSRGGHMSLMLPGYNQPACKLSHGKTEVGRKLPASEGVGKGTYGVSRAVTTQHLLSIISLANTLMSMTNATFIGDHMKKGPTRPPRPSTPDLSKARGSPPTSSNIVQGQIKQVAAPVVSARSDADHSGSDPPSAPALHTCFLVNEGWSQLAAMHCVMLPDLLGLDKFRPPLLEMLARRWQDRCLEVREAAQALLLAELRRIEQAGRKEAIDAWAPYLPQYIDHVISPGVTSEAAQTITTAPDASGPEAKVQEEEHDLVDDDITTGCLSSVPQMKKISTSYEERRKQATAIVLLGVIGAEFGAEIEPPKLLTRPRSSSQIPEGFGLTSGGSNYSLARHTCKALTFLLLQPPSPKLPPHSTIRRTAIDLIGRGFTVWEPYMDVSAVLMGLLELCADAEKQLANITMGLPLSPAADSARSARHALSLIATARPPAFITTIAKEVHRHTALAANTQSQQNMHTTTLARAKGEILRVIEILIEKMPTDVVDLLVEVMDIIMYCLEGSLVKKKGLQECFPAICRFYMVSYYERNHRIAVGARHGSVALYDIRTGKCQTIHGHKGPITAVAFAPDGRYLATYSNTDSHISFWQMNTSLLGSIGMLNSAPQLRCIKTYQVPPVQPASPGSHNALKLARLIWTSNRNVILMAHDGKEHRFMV
Sequence of UniProt P0CG48 (P0CG48 whole entry, looked up): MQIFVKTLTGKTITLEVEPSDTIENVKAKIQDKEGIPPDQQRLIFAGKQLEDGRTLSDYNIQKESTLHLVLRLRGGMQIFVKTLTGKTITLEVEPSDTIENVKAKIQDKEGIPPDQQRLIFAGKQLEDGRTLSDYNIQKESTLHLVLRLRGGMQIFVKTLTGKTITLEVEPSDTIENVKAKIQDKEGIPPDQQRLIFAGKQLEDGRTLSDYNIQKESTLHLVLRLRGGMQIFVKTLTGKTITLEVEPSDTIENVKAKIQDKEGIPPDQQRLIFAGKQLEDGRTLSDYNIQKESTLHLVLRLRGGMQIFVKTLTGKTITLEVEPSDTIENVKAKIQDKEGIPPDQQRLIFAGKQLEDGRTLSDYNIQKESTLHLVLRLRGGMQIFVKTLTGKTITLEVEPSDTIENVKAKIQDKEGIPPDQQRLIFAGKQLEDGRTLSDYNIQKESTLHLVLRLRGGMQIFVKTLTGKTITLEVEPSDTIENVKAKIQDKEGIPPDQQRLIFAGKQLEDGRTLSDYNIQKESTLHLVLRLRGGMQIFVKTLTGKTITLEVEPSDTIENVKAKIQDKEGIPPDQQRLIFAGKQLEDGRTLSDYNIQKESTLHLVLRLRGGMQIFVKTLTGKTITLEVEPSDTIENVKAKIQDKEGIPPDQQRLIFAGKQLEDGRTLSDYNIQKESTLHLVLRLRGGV
Sequence of UniProt Q8TBZ6 (Q8TBZ6 whole entry, looked up): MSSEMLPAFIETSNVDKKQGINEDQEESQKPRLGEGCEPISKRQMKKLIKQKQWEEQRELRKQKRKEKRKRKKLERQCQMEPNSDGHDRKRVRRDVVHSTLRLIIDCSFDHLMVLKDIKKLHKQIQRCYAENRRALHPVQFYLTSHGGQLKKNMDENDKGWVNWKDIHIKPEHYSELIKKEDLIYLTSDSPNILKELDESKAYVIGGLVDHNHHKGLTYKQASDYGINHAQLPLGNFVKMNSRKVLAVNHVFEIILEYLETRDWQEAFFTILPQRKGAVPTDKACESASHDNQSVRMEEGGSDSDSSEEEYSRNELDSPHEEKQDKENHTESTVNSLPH
Sequence of UniProt Q86SZ2 (Q86SZ2 whole entry, looked up): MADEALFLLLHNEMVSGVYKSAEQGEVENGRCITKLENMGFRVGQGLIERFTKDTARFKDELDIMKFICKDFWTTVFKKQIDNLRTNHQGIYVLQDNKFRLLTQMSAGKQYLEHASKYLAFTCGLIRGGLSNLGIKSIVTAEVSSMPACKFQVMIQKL
Sequence of UniProt Q7Z7E8 (Q7Z7E8 whole entry, looked up): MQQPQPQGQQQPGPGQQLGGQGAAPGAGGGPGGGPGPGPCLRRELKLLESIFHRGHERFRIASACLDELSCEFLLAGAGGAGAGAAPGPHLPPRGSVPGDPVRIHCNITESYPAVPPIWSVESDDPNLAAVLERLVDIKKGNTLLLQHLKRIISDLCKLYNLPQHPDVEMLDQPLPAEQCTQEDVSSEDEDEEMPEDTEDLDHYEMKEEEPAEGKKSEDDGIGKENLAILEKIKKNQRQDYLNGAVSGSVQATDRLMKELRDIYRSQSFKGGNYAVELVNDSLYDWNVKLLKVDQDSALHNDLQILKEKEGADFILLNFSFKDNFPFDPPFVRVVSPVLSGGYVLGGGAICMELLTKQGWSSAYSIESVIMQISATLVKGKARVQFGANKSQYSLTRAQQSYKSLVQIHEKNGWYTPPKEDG
Sequence of UniProt O00258 (O00258 whole entry, looked up): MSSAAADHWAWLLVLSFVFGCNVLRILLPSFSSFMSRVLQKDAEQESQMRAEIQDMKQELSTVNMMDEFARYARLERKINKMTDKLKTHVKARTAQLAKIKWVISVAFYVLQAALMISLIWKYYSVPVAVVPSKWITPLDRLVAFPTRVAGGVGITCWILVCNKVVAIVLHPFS

Compound in one assay: C1=CC=C2C(=C1)C3=NNC4=CC=CC(=C43)C2=O
Put plainly: log2 fold change, soluble protein after heating vs DMSO (PISA); higher = thermal stabilisation; K562 cells, 10 uM, 30 min; active = over 0.2 and 3.5 SD of the protein, either way, in both replicates (recomputed). The method, boiled down:
(§1)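 Soluble protein was quantified by TMTpro 16plex LC-MS/MS after channel sums were equalised. It was obtained as the supernatant after 21,000xg for 90 min from pooled aliquots of K562 cells (2×10^6 cells/mL, 10 μM compound, 30 min) heated for 3 min across 48°C-58°C and extracted in PBS with 0.5% NP-40 at 4°C. Thermal stability values are relative to control samples and come from duplicates. They are given as log2 fold changes.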
In the case of VPS52 (UniProt Q8N1B4), the log2 fold change is 0.079.

With TRAPPC6B (UniProt Q86SZ2), the log2 fold change is -0.014.

For WDR7 (UniProt Q9Y4E6), the log2 fold change was 0.028.

For the target TMEM189-UBE2V1 (UniProt I3L0A0), the log2 fold change was -0.009.

Turning to TTI1 (UniProt O43156), the log2 fold change is 0.008.

For WASHC2A (UniProt Q641Q2), the log2 fold change was -0.037.

Consider TSG101 (UniProt Q99816), for which the log2 fold change was 0.

For the target TRMT10A (UniProt Q8TBZ6), the log2 fold change is 0.271 (active).

Consider WARS2 (UniProt Q9UGM6), for which the log2 fold change was 0.031.

With UBE2Q1 (UniProt Q7Z7E8), the log2 fold change was 0.026.

In the case of VPS53 isoform 4 (UniProt Q5VIR6), the log2 fold change was 0.022.

TOM1L1 (UniProt O75674): the log2 fold change was -0.026.

As to UBC (UniProt P0CG48), the log2 fold change was 0.009.

Compound in the next assay: C1CCN(C1)C(=O)NC2=CC=CC(=C2)NC3=NC=C(C(=N3)NCCC4=CN=CN4)Br
The description is as above. The method in brief:
as §1
Consider VPS72 isoform 2 (UniProt Q15906), for which the log2 fold change is 0.056.

In the case of UBE2J1 (UniProt Q9Y385), the log2 fold change is -0.097.

WDR43 (UniProt Q15061): the log2 fold change is -0.013.

For UCHL5 isoform 3 (UniProt Q9Y5K5), the log2 fold change is 0.207.

Turning to TMEM161A (UniProt Q9NX61), the log2 fold change is -0.067.

As to VPS50 (UniProt Q96JG6), the log2 fold change was -0.022.

In the case of XRCC6 (UniProt P12956), the log2 fold change was -0.043.

With WRB (UniProt O00258), the log2 fold change is 0.027.

As for TMEM214 (UniProt Q6NUQ4), the log2 fold change was 0.009.

As for TOM1 isoform 2 (UniProt O60784), the log2 fold change was -0.023.

For the target UBE3D (UniProt Q7Z6J8), the log2 fold change is -0.114.

For TOE1 (UniProt Q96GM8), the log2 fold change is -0.021.

TRMT2A (UniProt Q8IZ69): the log2 fold change was 0.031.

In the case of VAMP7 (UniProt P51809), the log2 fold change is 0.001.

Take VTA1 (UniProt Q9NP79): the log2 fold change was 0.01.

Turning to VPS41 (UniProt P49754), the log2 fold change is 0.043.

With TMEM208 (UniProt Q9BTX3), the log2 fold change is -0.002.

Turning to USP14 (UniProt P54578), the log2 fold change is -0.016.

TRIM4 (UniProt Q9C037): the log2 fold change is -0.111.

As to TMEM41A (UniProt Q96HV5), the log2 fold change was -0.069.

For the target TRAM1 (UniProt Q15629), the log2 fold change was 0.105.

USP15 (UniProt Q9Y4E8): the log2 fold change was -0.011.

In the case of TNNC2 (UniProt P02585), the log2 fold change is 0.101.

Consider VPS52 (UniProt Q8N1B4), for which the log2 fold change was -0.033.

As to TRAPPC6B (UniProt Q86SZ2), the log2 fold change was -0.048.

Regarding WDR7 (UniProt Q9Y4E6), the log2 fold change was -0.009.

Regarding TMEM189-UBE2V1 (UniProt I3L0A0), the log2 fold change is 0.02.

For TTI1 (UniProt O43156), the log2 fold change was 0.019.

With WASHC2A (UniProt Q641Q2), the log2 fold change was 0.029.

Turning to TSG101 (UniProt Q99816), the log2 fold change is 0.003.

TRMT10A (UniProt Q8TBZ6): the log2 fold change was 0.038.

In the case of WARS2 (UniProt Q9UGM6), the log2 fold change was 0.027.

Regarding UBE2Q1 (UniProt Q7Z7E8), the log2 fold change is -0.016.

Consider VPS53 isoform 4 (UniProt Q5VIR6), for which the log2 fold change is -0.021.

In the case of TOM1L1 (UniProt O75674), the log2 fold change is 0.006.

On to UBC (UniProt P0CG48), for which the log2 fold change is 0.043.

Compound in the next assay: C1CN(CCC1(CC2=CC=C(C=C2)Cl)N)C3=NC=NC4=C3C=CN4
Described as above. The method in brief: as §1
As for VPS72 isoform 2 (UniProt Q15906), the log2 fold change was 0.028.

For UBE2J1 (UniProt Q9Y385), the log2 fold change is 0.012.

Consider WDR43 (UniProt Q15061), for which the log2 fold change was 0.042.

With UCHL5 isoform 3 (UniProt Q9Y5K5), the log2 fold change is -0.103.

With TMEM161A (UniProt Q9NX61), the log2 fold change is 0.054.

Regarding VPS50 (UniProt Q96JG6), the log2 fold change was -0.021.

Turning to XRCC6 (UniProt P12956), the log2 fold change is -0.025.

Regarding WRB (UniProt O00258), the log2 fold change was -0.011.

As to TMEM214 (UniProt Q6NUQ4), the log2 fold change is -0.088.

Regarding TOM1 isoform 2 (UniProt O60784), the log2 fold change was 0.014.

Regarding UBE3D (UniProt Q7Z6J8), the log2 fold change was 0.079.

As to TOE1 (UniProt Q96GM8), the log2 fold change is -0.107.

TRMT2A (UniProt Q8IZ69): the log2 fold change was -0.011.

As for VAMP7 (UniProt P51809), the log2 fold change is 0.03.

In the case of VTA1 (UniProt Q9NP79), the log2 fold change is -0.024.

Consider VPS41 (UniProt P49754), for which the log2 fold change is -0.058.

For TMEM208 (UniProt Q9BTX3), the log2 fold change is 0.033.

For the target USP14 (UniProt P54578), the log2 fold change was -0.001.

For the target TRIM4 (UniProt Q9C037), the log2 fold change was -0.073.

For the target TMEM41A (UniProt Q96HV5), the log2 fold change is 0.033.

For the target TRAM1 (UniProt Q15629), the log2 fold change was 0.

In the case of USP15 (UniProt Q9Y4E8), the log2 fold change was -0.031.

With TNNC2 (UniProt P02585), the log2 fold change is -0.449.

With VPS52 (UniProt Q8N1B4), the log2 fold change was -0.051.

For the target TRAPPC6B (UniProt Q86SZ2), the log2 fold change is 0.018.

Regarding WDR7 (UniProt Q9Y4E6), the log2 fold change is -0.02.

Consider TMEM189-UBE2V1 (UniProt I3L0A0), for which the log2 fold change was 0.058.

Regarding TTI1 (UniProt O43156), the log2 fold change was 0.028.

Take WASHC2A (UniProt Q641Q2): the log2 fold change is -0.017.

As for TSG101 (UniProt Q99816), the log2 fold change was -0.006.

Consider TRMT10A (UniProt Q8TBZ6), for which the log2 fold change was -0.045.

With WARS2 (UniProt Q9UGM6), the log2 fold change was -0.027.

As for UBE2Q1 (UniProt Q7Z7E8), the log2 fold change is -0.037.

For VPS53 isoform 4 (UniProt Q5VIR6), the log2 fold change was -0.004.

Take TOM1L1 (UniProt O75674): the log2 fold change was 0.076.

Turning to UBC (UniProt P0CG48), the log2 fold change was -0.041.
